Bioassay records deposited in PubChem by Columbia University Molecular Screening Center.
Hits are enriched below; roughly 1.3% of the tested compounds scored in any of these assays.
NFkB transloc pot: enhances IL-1B driven NFkB nuclear translocation. AID 819. activation, % at 2 µM. actives 0.3% (n = 94,000). HUVEC IL-1B NFkB p65 nuclear translocation imaging;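 active means activation above 40%, about the mean plus 3 SD, also judged a hit on visual image review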;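 further: percent activation is computed from the nuclear over cytoplasmic p65 intensity ratio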
IL1B NFkB inh: blocks IL-1B driven NFkB nuclear translocation in HUVEC cells; HUVEC IL-1B NFkB p65 nuclear translocation imaging; inhibition, % at 2 µM; AID 796; actives 0.43% (n = 94,000);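 active means inhibition above about 30% together with a positive call from visual inspection of the well image, limit read from the data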;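 further: nuclear over cytoplasmic p65 intensity ratio measured by imaging; 0% = IL-1B stimulated DMSO wells and 100% = unstimulated DMSO wells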
PTPN22 act: increases human PTPN22 phosphatase activity. activation, % at 2 µM. recombinant LYP, DiFMUP fluorescence; 0 = plate median, 100 = signal doubled. Q9Y2R2. actives 0.11% (n = 96,000);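 active means activation at 2 µM above a set limit, the mean plus 5 SD, cut at about 37% in these data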
Target sequence (Q9Y2R2 whole entry, looked up): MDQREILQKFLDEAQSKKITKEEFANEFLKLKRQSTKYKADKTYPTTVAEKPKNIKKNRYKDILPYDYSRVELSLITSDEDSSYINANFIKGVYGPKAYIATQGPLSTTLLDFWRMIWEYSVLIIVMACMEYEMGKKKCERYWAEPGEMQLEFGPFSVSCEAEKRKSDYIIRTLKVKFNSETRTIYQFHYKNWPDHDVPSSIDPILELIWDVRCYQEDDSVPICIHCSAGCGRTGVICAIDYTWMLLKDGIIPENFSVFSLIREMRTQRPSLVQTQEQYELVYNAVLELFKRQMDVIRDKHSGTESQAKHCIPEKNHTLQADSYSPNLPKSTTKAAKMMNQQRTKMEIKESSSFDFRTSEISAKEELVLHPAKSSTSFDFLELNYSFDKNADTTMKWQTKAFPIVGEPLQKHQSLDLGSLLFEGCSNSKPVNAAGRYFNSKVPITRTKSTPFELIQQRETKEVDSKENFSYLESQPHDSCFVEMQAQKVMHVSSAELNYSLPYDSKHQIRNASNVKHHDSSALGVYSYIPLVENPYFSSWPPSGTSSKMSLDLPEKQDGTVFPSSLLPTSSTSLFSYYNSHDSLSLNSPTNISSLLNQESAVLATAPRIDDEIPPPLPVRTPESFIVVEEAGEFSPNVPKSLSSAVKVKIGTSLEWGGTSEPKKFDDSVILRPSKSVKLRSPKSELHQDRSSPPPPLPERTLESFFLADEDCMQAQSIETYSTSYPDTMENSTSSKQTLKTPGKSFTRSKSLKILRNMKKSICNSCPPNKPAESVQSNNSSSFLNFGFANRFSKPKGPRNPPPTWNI
LYP inh 2: blocks human PTPN22 phosphatase activity | recombinant LYP catalytic domain, DiFMUP fluorescence | inhibition, % at 2 µM | actives 0.21% (n = 96,000) | AID 640;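 active means inhibition at 2 µM at or above a set limit, the screen mean plus 3 SD, cut at about 24% in these data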;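 further: 0% = DMSO with enzyme and 100% = enzyme fully blocked by orthovanadate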
IL1B cytotox: toxic to HUVEC cells under IL-1B stimulation; actives 0.41% (n = 94,000); HUVEC cell count loss, Hoechst imaging, IL-1B stimulated; cell count reduction, % at 2 µM;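 active means cell count reduction more than 3 SD above the screen-wide mean, cut at about 70% in these data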;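 further: normalized per plate to untreated control cells as the no-loss baseline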
* hit, by the source's call; x = no result given.

SMILES | NFkB transloc pot | IL1B NFkB inh | PTPN22 act | LYP inh 2 | IL1B cytotox
CC(C)C(=O)c1cc2c(cc1NC(=O)c1ccccc1)OCCO2 | -4.8 | 4.8 | 6.4 | -2.1 | -11.5
CCCOc1ccc(-c2nnn(CC(=O)c3ccc4c(c3)OCCO4)n2)cc1 | 10.4 | -10.4 | 3.9 | -5.1 | -31.0
NC(=O)C1CCN(C(c2ccccc2Cl)c2nnnn2CC2CCCO2)CC1 (stereo unspecified) | -0.3 | 0.3 | -29.4 | 29.0* | -9.4
Nc1nnnn1/N=C/c1ccccc1OCc1ccccc1 | 23.4 | -23.4 | 5.6 | -7.5 | -13.8
CCCCSC(=S)N(C)C1CCS(=O)(=O)C1 (stereo unspecified) | 2.4 | -2.4 | 1.6 | 3.8 | 12.5
CC(=O)c1ccc(NC(=O)c2ccn[nH]2)cc1 | -9.2 | 9.2 | -3.5 | 0.5 | 12.9
COc1cc(S(=O)(=O)n2nnc3ccccc32)c(OC)cc1Cl | 18.1 | -18.1 | 6.8 | -6.2 | 87.1*
CC1CCc2c(sc(NC(=O)C(=O)NCc3ccco3)c2C#N)C1 (stereo unspecified) | 42.1* | -42.1 | -5.2 | 7.5 | -63.6
O=C(Nc1nnc(C2CCCO2)s1)c1cccs1 (stereo unspecified) | -37.0 | 37.0* | 0.7 | -1.4 | 70.1*
Cc1c(C(=O)O)c(-c2ccccc2)nn1-c1ccccc1 | -6.5 | 6.5 | 3.5 | -5.8 | 94.8*
O=C(COc1ccccc1)Nc1ccccc1N1CCN(c2ccccc2)CC1 | 41.8* | -41.8 | 7.4 | -4.5 | 0.0
CSc1ccc(-c2nnn(Cc3ccc(Br)cc3)n2)cc1 | 58.4* | -58.4 | -4.6 | 7.4 | 13.0
CCc1ccc(NC(=O)C2CC(=O)N=C(N)S2)cc1 (stereo unspecified) | -2.6 | 2.6 | -0.5 | 3.1 | -17.5
COc1ccc(OCC(=O)N/N=C2\CCc3ccccc32)cc1 | -53.1 | 53.1* | 9.5 | -6.9 | 3.0
Cc1ccc(S(=O)(=O)N(C)c2cc(S(=O)(=O)N3CCC(C)CC3)c(C)cc2C)cc1 | 20.7 | -20.7 | 3.8 | -1.5 | 93.7*
COc1ccc(NC(=O)c2ccc(C)cc2Cl)c([N+](=O)[O-])c1 | -10.7 | 10.7 | -3.2 | 3.7 | 78.7*
CCOc1ccc(-c2nnc3sc(COc4ccc(Cl)cc4)nn23)cc1 | 17.5 | -17.5 | -1.7 | 1.1 | -67.5
Cc1ccc2c(c1)N(CCC(=O)NCc1cccs1)C(=O)C(C)O2 (stereo unspecified) | 0.8 | -0.8 | 5.1 | -3.6 | 18.6
Cc1ccc(C(=O)CSc2nnc(-c3ccccc3)o2)cc1 | 4.9 | -4.9 | -5.5 | 4.3 | 93.0*
CCc1ccc(N2CC(C(=O)OCC(=O)NC3CCS(=O)(=O)C3)CC2=O)cc1 (stereo unspecified) | -24.3 | 24.3 | -0.9 | -1.2 | 91.6*
CCOC(=O)c1ccc(NC(=O)CC2NCCNC2=O)cc1 (stereo unspecified) | 2.8 | -2.8 | -30.0 | 31.5* | -23.9
Cc1ccc(CNC(=O)CCNC(=O)c2ccco2)cc1 | -4.3 | 4.3 | -10.1 | 13.0 | 11.2
COc1ccccc1NC(=O)CSc1nnc(COc2ccc(Cl)cc2)n1Cc1ccco1 | -8.1 | 8.1 | 4.9 | -7.7 | -19.4
COc1cccc(-c2nc(CS(=O)(=O)CC(=O)NCCCOC(C)C)c(C)o2)c1 | -11.5 | 11.5 | 23.5 | -26.5 | 94.8*
COc1cc(-c2nnc(SCc3cc(=O)oc4cc(O)c(O)cc34)o2)cc(OC)c1OC | 12.7 | -12.7 | -31.9 | 30.9* | 6.0
SMILES | NFkB transloc pot | IL1B NFkB inh | PTPN22 act | LYP inh 2 | IL1B cytotox
CCc1ccccc1NC(=O)CSc1nnc(Cn2cnc3ccccc32)o1 | 5.0 | -5.0 | -2.6 | 1.6 | 0.0
COc1cc(C(=O)N2CCC(O)(c3ccccc3)CC2)cc(OC)c1OC | 1.4 | -1.4 | -3.7 | 1.3 | -12.2
O=C(CN1CCN(c2ccccn2)CC1)Nc1ccc(F)cc1 | 10.7 | -10.7 | -2.6 | 3.7 | 9.4
CN(c1ccc(C(=O)NCCc2ccccc2)cc1)S(C)(=O)=O | -22.9 | 22.9 | 0.8 | 2.8 | -28.5
CCCCCCCCOC(=O)C1=C(C)Nc2nnnn2C1c1cccs1 (stereo unspecified) | 9.1 | -9.1 | -6.9 | 10.0 | 8.2
COc1ccc(Cl)cc1NC(=O)Nc1cccc([N+](=O)[O-])c1C | -3.3 | 3.3 | 3.0 | 0.7 | 16.5
CCCCNC(=O)c1onc(CSc2cccc(C)c2)c1C(=O)O | -9.5 | 9.5 | -6.9 | 9.2 | -22.1
Cc1cc(-c2csc(N)n2)c(C)n1CCC(C)C | 6.8 | -6.8 | -28.6 | 28.2* | -130.9
CN(C)c1ccc(/C=N/c2cc(-c3ccccc3)nn2-c2ccccc2)cc1 | 7.5 | -7.5 | 4.6 | -2.9 | 7.9
COc1ccc(C(C(=O)NC(C)(C)C)N(CC2CCCO2)C(=O)CCC(=O)Nc2cc(C)on2)cc1 (stereo unspecified) | -8.7 | 8.7 | 4.6 | -7.3 | -10.1
COc1cc(Cl)c(C)cc1NC(=O)CNC(=O)Cn1cnc2ccccc2c1=O | -9.5 | 9.5 | 3.2 | -5.4 | -12.3
COc1cccc(C(=O)Oc2cc(N)n(S(=O)(=O)c3ccc(C)cc3)n2)c1OC | -32.5 | 32.5* | -2.7 | 0.5 | -3.6
COC(=O)c1ccc(NC(=O)CCN2CCN(Cc3ccccc3)CC2)cc1 | -8.7 | 8.7 | -0.4 | 1.0 | 10.3
C=CCOC(=O)/C(=C\c1cccc2ccccc12)NC(=O)c1ccccc1 | 38.4 | -38.4 | 8.6 | -5.7 | -10.3
CNC(=S)NNC(=O)c1cccn(Cc2ccc(Cl)cc2Cl)c1=O | -1.7 | 1.7 | -52.7 | 53.8* | -4.3
Cc1ccc(NC(=O)CN2C(=O)S/C(=C/c3ccc(-c4cc(C(=O)O)ccc4C)o3)C2=O)cc1C | 3.8 | -3.8 | -33.3 | 34.8* | 6.5
COc1ccc2nc(C)c3cc(C)oc3c2c1 | 8.3 | -8.3 | -1.5 | -1.3 | 87.1*
COc1ccc(/C(O)=C2/C(=O)C(=O)N(CCN(C)C)C2c2ccc(OC)c(OC)c2)c(C)c1 (stereo unspecified) | -39.0 | 39.0* | -5.3 | 4.2 | 8.1
COc1ccc(C(CC(=O)c2ccccc2)S(=O)(=O)c2ccc(C)cc2)cc1 (stereo unspecified) | 69.2* | -69.2 | -4.5 | 7.0 | -16.9
O=C(COc1ccccc1C(=O)N/N=C\c1ccc(O)c(O)c1)N/N=C/c1ccc(O)c(O)c1 | x | x | -27.8 | 31.5* | x
CCOCCCn1c(C)nc2c(c1=O)c1nc3ccccc3nc1n2CCC1=CCCCC1 | -3.6 | 3.6 | -13.4 | 12.9 | -13.0
CN(Cc1ccccc1)C(=O)CC(c1ccccc1)c1cc(Cl)ccc1O (stereo unspecified) | -0.5 | 0.5 | -4.3 | 7.6 | -16.2
Cc1nc(N2CCC(C)CC2)c2nnn(Cc3ccccc3)c2n1 | -6.9 | 6.9 | 7.4 | -9.3 | -23.3
O=C1CC(C(=O)Nc2ccc(C(=O)N3CCOCC3)cc2)C2(CCCCC2)O1 (stereo unspecified) | -1.3 | 1.3 | 8.5 | -11.6 | 90.0*
CCOc1ccc(N(CC(=O)Nc2cccc(Cl)c2)S(=O)(=O)c2c(C)noc2C)cc1 | -9.1 | 9.1 | -1.8 | -0.5 | -29.5
Cn1ncc2c(=O)n(CC(=O)NC34CC5CC(CC(C5)C3)C4)cnc21 | -8.8 | 8.8 | 0.9 | 0.9 | -19.2
COc1ccc(OCC(=O)OCCN2C(=O)c3ccccc3C2=O)cc1 | 7.1 | -7.1 | -4.3 | 2.8 | -7.1
Cc1ccc2nc(NC(=S)NC(=O)c3cccs3)sc2c1 | 3.9 | -3.9 | -27.9 | 29.5* | 0.4
O=C(COc1ccccc1F)NC1CCN(Cc2ccccc2)CC1 | 3.7 | -3.7 | 2.0 | -4.6 | -5.4
